Source: PubChem BioAssay (National Center for Advancing Translational Sciences (NCATS))
The list is not random: actives were taken first. Their share in the collection is about 2.2%.
TDP43 rescue = qHTS of TDP-43 Inhibitors; TDP-43 expressing yeast growth rescue, BacTiter-Glo, 24 h; Potency, µM (titrated, usually from 46.1 µM), for the others: at the top dose growth rescue (activation), most hits filed as activators; actives 1.8% (n = 410,000); also: % of control where 0% means no effect; nearly all actives have a fitted effect of over 50% in size
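Cell-based yeast growth screen: TDP-43 expression induced in galactose, inoculum OD600=0.02 after raffinose pregrowth to mid-log. Read-out BacTiter-Glo luminescence at 24 hr, 30 deg C; inhibition of toxicity seen as signal increase.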
Mito fusion yeast = qHTS Assay for Small Molecule Inhibitors of Mitochondrial Division or Activators of Mitochondrial Fusion | Potency, µM (highest dose often 46.1 µM), inactives show at the highest dose growth rescue (activation), actives largely listed as activators | actives 0.23% (n = 320,000) | AID 485298, 2010 | S. cerevisiae fusion-defective mutant growth rescue, CellTiterGlo 48 h; also: % of control where 0% means no effect; nearly all actives have a fitted effect of over 45% in size
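Yeast fusion mutant, YPEG (non-fermentable carbon), compound, 48 h at 37C non-permissive; CellTiterGlo added, 10 min RT, luminescence read. Rescued growth = division inhibition.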
Abeta yeast res = qHTS for compounds that reverse cellular toxicity of Amyloid beta (A-beta) peptide in yeast: Primary Screen. yeast expressing A-beta42, growth rescue, OD600, 48 h; response scale: 0% DMSO, 100% iron-clioquinol control. Potency, µM (highest dose often 46.1 µM), usual class: activators. actives 0.063% (n = 410,000). AID 1347071, 2019; also: nearly all actives have a fitted effect of over 55% in size
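Yeast growth medium received pinned compounds, then yeast cells expressing toxic A-beta were added; plates incubated at 30 C for 48 hr. Growth read as absorbance at 600 nm, normalized to DMSO and equimolar FeCl3 plus clioquinol controls.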
FUS yeast rescue = qHTS for Suppressors of FUS Proteinopathy: Primary screen using FUS-linked yeast assay. S. cerevisiae FUS-expressing, growth rescue, OD600, 24 h. AID 1347120, 2019. actives 0.24% (n = 390,000). Potency, µM (highest dose often 76.6 µM), most hits filed as activators;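 also: plate controls were DMSO vehicle for no effect and reference control for full effect; nearly all actives have a fitted effect of over 55% in size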
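Read-out: OD at 600 nm after 24hr at 30C, reporting rescue of FUS-induced yeast toxicity. Cells at OD 0.005 in galactose (2%) minimal medium; compounds tested in a dilution series; CP55940 titration from 92uM final as control.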
aSyn yeast inh = qHTS of alpha-syn Inhibitors. actives 0.14% (n = 370,000). Potency, µM (top dose mostly 46.1 µM), without a hit: top-dose growth rescue (activation), hits mostly activators. Yeast expressing alpha-synuclein, growth rescue, BacTiter-Glo, 24 h; also: % of control where 0% means no effect; nearly all actives have a fitted effect of over 65% in size
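Galactose-induced alpha-syn yeast (OD600=0.02, raffinose-pregrown) + pinned cpd, 24 hr, 30 deg C; growth by BacTiter-Glo luminescence. Growth restoration scores as activation.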
Starred values were filed as active, the others as inactive; i = inactive; ? = inconclusive; . = no result shown; ! = a repeat was not active; [ ] = remark or other dose. Calls follow the shape of the dose curve; as a rule, active = well fitted curve in the direction sought with a large enough effect; inconclusive = small, poorly fitted or top-dose-only effect, or another doubt; inactive = no such curve, though single readings can be large; an effect the other way counts as inactive or inconclusive. Potency is read from the fitted curve at half-maximal effect.

SMILES | TDP43 rescue | Mito fusion yeast | Abeta yeast res | FUS yeast rescue | aSyn yeast inh
COc1ccc(C(=O)O/N=C(\N)c2ccccc2)cc1 | ? | -5.5% | i | i | -68.5%
O=C1[C@@H]2CSC(c3ccc(Cl)cc3)N2C(=O)N1c1ccccc1 (some centres not stated) | 35.5µM* | . | i | i | .
CCNC(=S)NNC(=O)CSc1nc2ccccc2c(=O)n1-c1ccc(Cl)cc1 | . | . | . | i | .
CN(C)S(=O)(=O)Oc1ccsc1C(=O)Nc1ccc(Br)cc1 | 12.6µM* | 3.0% | ? | i | 9.8%
COC1=C(OC)C(=O)C(CCCCCCCCCCO)=C(C)C1=O | . | 1.3% | . | . | .
Cc1c(C(=O)NCc2ccccc2)sc2nc3n(c(=O)c12)CCCCC3 | ? | . | i | i | .
COc1cc2nc(CCNCc3ccccc3)nc(NC3CCN(C)CC3)c2cc1OC | . | . | . | . | -1.2%
O=C(c1ccccc1)N(C(=O)c1ccccc1)c1ccccc1 | 4.47µM* | . | i | i | -10.0%
COc1ccc(S(=O)(=O)Cc2ccc(C(=O)N3CCN(c4cc(C)ccc4C)CC3)o2)cc1 | ? | 10.7% | i | ? | 0.1%
Cc1nc(-c2cccnc2)sc1C(=O)Nc1cccc(C(F)(F)F)c1 | 12.6µM* | 10.3% | i | i | -9.2%
CC1=C(C)C(=O)C(CCCCC#CCCCC#CCO)=C(C)C1=O | 22.5% | 18.4µM*! | i | i | -4.5%
Nc1nc(-c2ccc(Br)s2)c(Br)s1 | 11.2µM* | 21.4% | i | i | 4.2%
Cn1c(=O)c2cc(NC(=S)NC3CCCCC3)ccc2n1Cc1ccc(F)cc1 | 28.3% | . | i | i | 0.1%
COc1cc2oc3ccccc3c(=O)c2cc1OC | 15.8µM* | -7.7% | i | i | ?
CCS(=O)(=O)c1nc2ccccc2n1Cc1ccccc1Cl | 15.8µM* | 11.0% | i | i | -4.2%
CCOc1ccc(NC(=O)c2nc(S(=O)(=O)Cc3ccccc3F)ncc2Cl)cc1 | ? | . | i | i | 11.2µM*!
C=CCn1c(SCC(=O)Nc2cc(C)c(Cl)cc2OC)nnc1-c1ccco1 | ? | 24.9% | i | i | 16.1%
Cc1cc(SCC(=O)N(C)C2CCCCC2)nc2ccccc12 | 17.8µM* | . | i | i | 0.2%
CC1CCN(S(=O)(=O)c2ccc3c(c2)c(=O)c(C(=O)NCc2ccc(Cl)cc2)cn3C)CC1 | 9.3% | . | i | i | .
O=C(NC(=S)NCc1ccccc1)c1cccc(Cl)c1 | 15.8µM* | 9.5% | i | i | 1.1%
COc1ccc(C2=NN(C(=O)c3cccs3)C(c3ccc(OC)cc3)C2)cc1 (configuration not stated) | 8.6% | 11.2µM* | i | . | 14.6%
O=C(CC(=O)c1ccncc1)c1ccccc1 | ? | . | i | . | 20µM*
COc1cccc(CNC(=O)COC(=O)C2CCN(c3ccc(C(F)(F)F)cn3)CC2)c1 | 12.6µM* | -3.4% | i | . | 2.0%
CC1CCCN(C(=O)c2cc3c(Cl)nc4ccccc4c3s2)C1 (configuration not stated) | 20µM* | . | i | i | .
CC(=O)Nc1cccc(-c2cc(NC(C)=O)c3ncc(-c4cccc(C(F)(F)F)c4)n3c2)c1 | 3.7% | . | i | ? | -3.4%
SMILES | TDP43 rescue | Mito fusion yeast | Abeta yeast res | FUS yeast rescue | aSyn yeast inh
CC1(C(=O)NS(=O)(=O)c2ccccc2)CCN1C(=O)C1(c2ccc(Cl)cc2)CCC1 (configuration not stated) | 0.0% | . | i | i | 7.9%
Cc1ccc(NC(=O)CSc2nc3ccccc3nc2Cc2ccccc2)c(Cl)c1 | 13.2% | . | i | i | 4.6%
O=C(NCCc1csc(-c2ccc(Cl)cc2)n1)c1cccs1 | 17.8µM* | . | i | i | .
O=C(CSc1ncn[nH]1)NCCc1ccc(Cl)cc1 | -21.4% | -3.5% | i | i | -3.1%
COc1ccc(NC(=O)C2(C)Cc3c(-c4ccc(N(C)C)cc4)ccnc3O2)cc1 (configuration not stated) | 5.4% | . | i | ? | -2.2%
CCOc1ccccc1NC(=O)COC(=O)c1cn(CC)c2nc(C)ccc2c1=O | 35.5µM* | . | i | i | .
Cc1ccc2c(=O)c(C(=O)c3ccc(F)cc3)cn(CC(=O)NCc3ccccc3)c2n1 | 4.7% | . | i | i | .
Cc1ccoc1C(=O)NCc1occc1C(=O)O | 5.4% | 0.1% | i | i | -3.7%
Cc1cccc(OCCN2CSC(=S)N(C)C2)c1 | 21.5% | 0.4% | i | i | -7.9%
Cn1c(SCc2ccc(F)cc2)nnc1-c1cnccn1 | 9.8% | -3.1% | i | i | 5.6%
COc1ccc(-c2onc(C)c2-c2ccc(C(=O)OC(C)C)o2)c(O)c1 | 14.1µM* | 1.9% | i | i | 11.8%
CCC(c1nnnn1Cc1ccccc1)N(Cc1ccccc1)Cc1cc2cc(C)ccc2[nH]c1=O (configuration not stated) | . | . | . | . | 7.5%
CS(=O)(=O)OC12CCCN(C1)/C(=C/c1ccc(Cl)cc1)C2 (configuration not stated) | . | . | . | i | .
c1ccc(Cc2nn3c(Cn4nnc5ccccc54)nnc3s2)cc1 | -5.2% | 9.2% | i | i | -19.1%
CC(=O)N1c2c(cc(Br)cc2S(=O)(=O)NCc2ccccc2Cl)CC1C (configuration not stated) | 24.4% | . | i | i | .
O=C(NCC1CCCO1)c1ccccc1NS(=O)(=O)c1cc([N+](=O)[O-])ccc1Cl (configuration not stated) | -18.3% | . | i | . | 22.4µM*
COc1ccc(C(=O)N(c2ccc(C)cc2)S(=O)(=O)c2ccc(C)cc2)cc1 | -26.0%[9.22 µM] | . | i | ? | .
Cc1ccc(CNC(=O)c2sc3nc4n(c(=O)c3c2C)CCCC4)cc1 | 12.6µM* | . | i | i | .
Clc1ccc2c(c1)c1cc(Cl)ccc1n2CN1CCOCC1 | 6.31µM* | 5.1% | i | i | -24.8%
CCc1cc2c(=O)[nH]c(-c3ccccn3)nc2s1 | ? | -1.8% | ? | . | 17.8µM*
Cc1ccc(S(=O)(=O)n2c(=O)oc3ccccc32)cc1 | 8.91µM* | 13.8% | i | i | 11.2%
Cc1ccc2nc(N3CCN(C(=O)C4COc5ccccc5O4)CC3)sc2c1 (configuration not stated) | 20µM* | . | i | i | .
CN(C)c1ccc(/C=C/c2ccnc3ccc(I)cc23)cc1 | . | . | . | . | -0.8%
COc1ccccc1C(=O)NNC1=C(C(=O)C(F)(F)F)CCC1 | -10.3% | 2.3% | ? | i | 3.55µM*
N#CC(c1ccccc1)C(CC(=NO)c1ccccc1)c1ccccc1 (configuration not stated) | 17.8µM* | . | i | i | ?
